PubChem BioAssay (Tox21)
Values without a mark were called inactive. Inconclusive results are not listed. A call without a number means that no potency is given here. The source made the active and inactive calls. Unless noted, the call rests on the fitted dose curve; in most records, active means well fitted curve in the direction sought with a large enough effect in the repeat runs; inconclusive means weak or mixed curves; inactive means no such curve, though single readings can be large; an effect the other way counts as inactive or inconclusive.

Assays:
[1] = biological target: Thyrotropin-releasing hormone receptor (Homo sapiens) (UniProt P34981); experiment: qHTS assay to identify small molecule agonists of the thyrotropin-releasing hormone receptor (TRHR) signaling pathway (AID 1346891; calls by dose curve; further: series mostly up to about 58 µM)
Chain of Thyrotropin-releasing hormone receptor (Homo sapiens) (P34981 whole entry, looked up): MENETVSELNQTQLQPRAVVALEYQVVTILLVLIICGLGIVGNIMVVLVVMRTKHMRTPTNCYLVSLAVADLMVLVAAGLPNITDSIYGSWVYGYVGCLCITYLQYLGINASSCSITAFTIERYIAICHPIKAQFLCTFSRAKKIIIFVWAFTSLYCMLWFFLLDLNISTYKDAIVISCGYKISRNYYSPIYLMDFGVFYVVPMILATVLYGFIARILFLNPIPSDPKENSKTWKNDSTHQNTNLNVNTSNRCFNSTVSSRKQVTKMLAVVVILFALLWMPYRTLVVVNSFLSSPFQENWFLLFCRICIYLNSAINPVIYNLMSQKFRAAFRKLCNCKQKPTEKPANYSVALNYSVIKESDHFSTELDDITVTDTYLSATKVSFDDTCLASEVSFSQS
Method in brief: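 TRHR-expressing HEK293 cells were plated 18 h at 37 °C/5% CO2, loaded with calcium dye 2 h at 37 °C, then given compound in DMSO; fluorescence was read kinetically for 3 min at 1 s intervals.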

[2] = Human pregnane X receptor (PXR) small molecule agonists, qHTS cell viability counter screen (AID 1346977); further: nearly all actives have a fitted effect of over 50% in size; further: potency means the concentration at half of the fitted maximal effect
Method in brief: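 PXR-Luc HepG2 cells in medium with 5% charcoal-stripped FBS were pre-incubated 5hr, then exposed to compounds for 24hr at 37C. Viability was read in the same wells by CellTiter-Fluor fluorescence, reagent added after 23hr with a 1hr incubation.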

[3] = Caspase-3/7 induction in HepG2 cells by small molecules, qHTS assay (AID 1346978); further: nearly all actives have a fitted effect of over 15% in size
Method in brief: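 Wild-type HepG2 cells (2,000/well) were settled 5 h at 37 C, 5% CO2, then exposed to compounds in DMSO for 17 h. Caspase-3/7 activity was read by luminescence 30 min after adding Caspase-Glo 3/7 reagent at room temperature.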

[4] = Caspase-3/7 induction in CHO-K1 cells by small molecules, qHTS cell viability counter screen (AID 1346979); further: nearly all actives have a fitted effect of over 35% in size
Method in brief: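 Wild-type CHO-K1 cells were seeded at 1,500 per well, rested 5hr at 37 C, then exposed to compounds in DMSO. After 16hr, CellTiter-Fluor reagent was added and fluorescence read 1hr later as the viability measure.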

[5] = Caspase-3/7 induction in CHO-K1 cells by small molecules, qHTS assay (AID 1346980); further: nearly all actives have a fitted effect of over 15% in size
Method in brief: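 Wild-type cells were seeded at 1,500 per well and settled 5 hr at 37 C, 5% CO2, then exposed to DMSO-dissolved compounds for 17 hr. Caspase-Glo 3/7 reagent was added, and luminescence was read after 30min at room temperature.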

[6] = Caspase-3/7 induction in HepG2 cells by small molecules, qHTS cell viability counter screen (AID 1346981); further: series mostly up to about 92 µM; nearly all actives have a fitted effect of over 30% in size
Method in brief: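 Viability determined by CellTiter-Fluor fluorescence in HepG2 wells also used for the luminescent Caspase-Glo 3/7 read. Compounds were present for 16 hr at 37 C, 5% CO2 before reagent addition.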

[7] = biological target: Nuclear receptor subfamily 1 group I member 2 (Homo sapiens) (UniProt O75469); experiment: Human pregnane X receptor (PXR) small molecule agonists, qHTS assay (AID 1346982); further: nearly all actives have a fitted effect of over 35% in size; further: potency means the concentration at half of the fitted maximal effect
Chain of Nuclear receptor subfamily 1 group I member 2 (Homo sapiens) (O75469 whole entry, looked up): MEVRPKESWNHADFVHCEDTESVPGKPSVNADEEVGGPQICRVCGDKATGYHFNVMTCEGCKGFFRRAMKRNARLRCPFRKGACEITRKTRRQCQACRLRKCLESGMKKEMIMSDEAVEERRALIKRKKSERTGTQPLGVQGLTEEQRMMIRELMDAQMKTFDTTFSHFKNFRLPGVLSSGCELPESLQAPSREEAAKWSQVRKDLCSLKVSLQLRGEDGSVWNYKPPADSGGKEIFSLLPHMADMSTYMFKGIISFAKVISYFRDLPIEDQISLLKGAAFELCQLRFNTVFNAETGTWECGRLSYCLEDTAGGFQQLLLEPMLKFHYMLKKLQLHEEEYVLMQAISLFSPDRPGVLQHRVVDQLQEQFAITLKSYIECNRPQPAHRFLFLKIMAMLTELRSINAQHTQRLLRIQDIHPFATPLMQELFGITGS
Method in brief: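 Compound-induced hPXR transactivation of a CYP3A4 luciferase reporter was scored in HepG2 PXR-Luc cells over 24 hr at 37 C, 5% CO2, by luminescence.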

[8] = biological target: Cytochrome P450 2D6 (Homo sapiens) (UniProt P10635); experiment: Cytochrome P450 Family 2 Subfamily D Member 6 (CYP2D6) small molecule antagonists: luciferase reporter qHTS assay (AID 1671196); further: nearly all actives have a fitted effect of over 50% in size; further: potency means the concentration at half of the fitted maximal effect
Chain of Cytochrome P450 2D6 (Homo sapiens) (P10635 whole entry, looked up): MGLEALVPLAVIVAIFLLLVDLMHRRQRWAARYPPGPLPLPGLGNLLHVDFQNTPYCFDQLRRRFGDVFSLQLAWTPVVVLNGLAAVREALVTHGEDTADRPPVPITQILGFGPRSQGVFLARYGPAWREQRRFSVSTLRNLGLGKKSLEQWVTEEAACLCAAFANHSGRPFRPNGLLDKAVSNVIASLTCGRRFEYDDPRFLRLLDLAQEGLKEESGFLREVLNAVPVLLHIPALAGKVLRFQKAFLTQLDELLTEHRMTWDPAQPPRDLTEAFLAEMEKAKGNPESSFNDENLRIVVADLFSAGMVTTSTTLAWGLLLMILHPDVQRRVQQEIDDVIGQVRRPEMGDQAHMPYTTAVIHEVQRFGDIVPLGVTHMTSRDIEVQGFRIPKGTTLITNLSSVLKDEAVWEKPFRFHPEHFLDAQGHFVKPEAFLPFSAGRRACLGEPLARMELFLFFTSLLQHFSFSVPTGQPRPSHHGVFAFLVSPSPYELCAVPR
Method in brief: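 Each well received CYP2D6 with its proluciferin substrate and chemical, sat 10 min, then got NADPH regeneration solution for 1 h at room temperature. Luminescence in RLU served as the activity measure.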

[9] = biological target: Cytochrome P450 2C19 (Homo sapiens) (UniProt P33261); experiment: Cytochrome P450 Family 2 Subfamily C Member 19 (CYP2C19) small molecule antagonists: luciferase reporter qHTS assay (AID 1671197); further: nearly all actives have a fitted effect of over 65% in size; further: potency means the concentration at half of the fitted maximal effect
Chain of Cytochrome P450 2C19 (Homo sapiens) (P33261 whole entry, looked up): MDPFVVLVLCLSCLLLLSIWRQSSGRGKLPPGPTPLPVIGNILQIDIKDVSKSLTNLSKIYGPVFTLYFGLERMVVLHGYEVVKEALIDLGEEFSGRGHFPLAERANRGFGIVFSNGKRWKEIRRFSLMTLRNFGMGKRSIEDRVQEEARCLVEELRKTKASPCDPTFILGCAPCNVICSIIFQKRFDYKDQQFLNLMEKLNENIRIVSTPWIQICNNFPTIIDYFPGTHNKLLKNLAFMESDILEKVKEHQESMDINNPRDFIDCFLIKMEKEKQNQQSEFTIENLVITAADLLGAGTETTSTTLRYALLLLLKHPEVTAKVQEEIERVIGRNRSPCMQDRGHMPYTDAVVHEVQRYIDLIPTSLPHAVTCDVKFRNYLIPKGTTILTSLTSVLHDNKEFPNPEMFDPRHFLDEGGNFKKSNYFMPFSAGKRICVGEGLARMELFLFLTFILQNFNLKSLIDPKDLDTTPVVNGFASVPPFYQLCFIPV
Method in brief: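 Relative luminescence units recorded 20 min after the detection reagent stopped a 1 h, 37C CYP2C19 reaction on proluciferin substrate, which was started by NADPH regeneration following 10 min room-temperature compound preincubation; ketoconazole positive control.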

[10] = biological target: Cytochrome P450 2C9 (Homo sapiens) (UniProt P11712); experiment: Cytochrome P450 Family 2 Subfamily C Member 9 (CYP2C9) small molecule antagonists: luciferase reporter qHTS assay (AID 1671198); further: nearly all actives have a fitted effect of over 50% in size; further: potency means the concentration at half of the fitted maximal effect
Chain of Cytochrome P450 2C9 (Homo sapiens) (P11712 whole entry, looked up): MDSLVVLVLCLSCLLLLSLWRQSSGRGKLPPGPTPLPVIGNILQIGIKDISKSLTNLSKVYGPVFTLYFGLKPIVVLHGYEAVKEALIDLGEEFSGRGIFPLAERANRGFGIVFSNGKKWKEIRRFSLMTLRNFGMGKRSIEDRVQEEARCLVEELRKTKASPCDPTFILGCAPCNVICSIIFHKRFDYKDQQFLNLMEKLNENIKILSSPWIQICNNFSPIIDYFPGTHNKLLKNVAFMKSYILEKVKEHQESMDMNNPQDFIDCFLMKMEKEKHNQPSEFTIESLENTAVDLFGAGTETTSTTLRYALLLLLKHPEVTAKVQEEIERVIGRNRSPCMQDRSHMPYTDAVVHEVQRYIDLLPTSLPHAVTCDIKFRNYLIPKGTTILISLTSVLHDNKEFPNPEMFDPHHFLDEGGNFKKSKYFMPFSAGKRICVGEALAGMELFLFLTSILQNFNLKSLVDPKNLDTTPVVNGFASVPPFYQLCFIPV
Method in brief: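 CYP2C9 activity was measured with a P450-Glo proluciferin substrate. Enzyme–substrate mix was held with compound for 10 min at room temperature, then NADPH regeneration solution was added for 1 h at 37C. Luciferin product was read as luminescence.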

[11] = biological target: Cytochrome P450 1A2 (Homo sapiens) (UniProt P05177); experiment: Cytochrome P450 Family 1 Subfamily A Member 2 (CYP1A2) small molecule antagonists: luciferase reporter qHTS assay (AID 1671199); further: nearly all actives have a fitted effect of over 50% in size; further: potency means the concentration at half of the fitted maximal effect
Chain of Cytochrome P450 1A2 (Homo sapiens) (P05177 whole entry, looked up): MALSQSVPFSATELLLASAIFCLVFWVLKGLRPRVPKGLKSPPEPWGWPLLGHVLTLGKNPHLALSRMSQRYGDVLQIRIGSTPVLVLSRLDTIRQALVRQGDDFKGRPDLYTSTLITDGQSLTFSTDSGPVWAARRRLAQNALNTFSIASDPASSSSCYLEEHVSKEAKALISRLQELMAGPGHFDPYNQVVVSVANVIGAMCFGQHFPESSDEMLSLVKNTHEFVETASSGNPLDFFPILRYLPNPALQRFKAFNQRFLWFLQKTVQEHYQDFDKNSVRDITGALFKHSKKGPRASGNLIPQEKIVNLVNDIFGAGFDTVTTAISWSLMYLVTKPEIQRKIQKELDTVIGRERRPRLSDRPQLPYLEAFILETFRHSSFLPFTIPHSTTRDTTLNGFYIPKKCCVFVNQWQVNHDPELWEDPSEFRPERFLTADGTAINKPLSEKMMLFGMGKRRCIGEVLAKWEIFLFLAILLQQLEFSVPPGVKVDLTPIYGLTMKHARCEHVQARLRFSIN
Method in brief: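 Enzymatic CYP1A2 assay, human, luminescent: 10 min compound–enzyme–substrate preincubation, 1 h NADPH-dependent turnover, 20 min detection step, room temperature throughout. Reduced light indicates lower CYP1A2 activity.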

[12] = biological target: Voltage-gated inwardly rectifying potassium channel KCNH2 (Homo sapiens) (UniProt Q12809); experiment: Human Ether-a-go-go-Related Gene (hERG) channel small molecule antagonists: fluorescence cell-based qHTS assay (AID 1671200); further: nearly all actives have a fitted effect of over 50% in size; further: potency means the concentration at half of the fitted maximal effect
Chain of Voltage-gated inwardly rectifying potassium channel KCNH2 (Homo sapiens) (Q12809 whole entry, looked up): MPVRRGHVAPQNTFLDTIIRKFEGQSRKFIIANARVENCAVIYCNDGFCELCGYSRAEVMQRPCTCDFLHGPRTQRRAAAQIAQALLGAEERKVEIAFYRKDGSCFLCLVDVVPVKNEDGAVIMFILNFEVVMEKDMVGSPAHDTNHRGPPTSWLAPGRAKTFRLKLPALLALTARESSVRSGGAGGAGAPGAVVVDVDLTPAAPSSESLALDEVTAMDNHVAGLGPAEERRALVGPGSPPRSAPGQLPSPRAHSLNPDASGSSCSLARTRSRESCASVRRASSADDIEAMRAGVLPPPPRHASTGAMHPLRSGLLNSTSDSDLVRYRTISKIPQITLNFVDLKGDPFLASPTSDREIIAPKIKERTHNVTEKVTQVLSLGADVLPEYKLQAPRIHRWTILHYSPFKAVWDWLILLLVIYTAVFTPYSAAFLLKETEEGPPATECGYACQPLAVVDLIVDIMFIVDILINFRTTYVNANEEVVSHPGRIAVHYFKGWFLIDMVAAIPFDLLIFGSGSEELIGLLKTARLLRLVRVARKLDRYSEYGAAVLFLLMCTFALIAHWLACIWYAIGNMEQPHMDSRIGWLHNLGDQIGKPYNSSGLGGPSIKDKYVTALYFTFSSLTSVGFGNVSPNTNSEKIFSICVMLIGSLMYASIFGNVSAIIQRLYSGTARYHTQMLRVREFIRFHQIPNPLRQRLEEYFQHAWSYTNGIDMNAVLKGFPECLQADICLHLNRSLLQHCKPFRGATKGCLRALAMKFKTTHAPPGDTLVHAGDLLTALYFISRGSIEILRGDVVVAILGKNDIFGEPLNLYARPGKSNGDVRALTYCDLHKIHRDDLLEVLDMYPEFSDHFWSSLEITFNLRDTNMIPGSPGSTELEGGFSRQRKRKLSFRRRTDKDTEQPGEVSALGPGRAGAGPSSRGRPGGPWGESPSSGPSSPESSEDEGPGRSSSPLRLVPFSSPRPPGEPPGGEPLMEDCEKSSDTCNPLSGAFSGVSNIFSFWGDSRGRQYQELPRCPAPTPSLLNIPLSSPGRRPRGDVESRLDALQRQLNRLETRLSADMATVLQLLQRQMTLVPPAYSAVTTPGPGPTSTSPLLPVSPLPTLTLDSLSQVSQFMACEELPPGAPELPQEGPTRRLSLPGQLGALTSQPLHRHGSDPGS
Method in brief: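 U2OS cells expressing the channel were plated at 1000 cells/well, incubated overnight at 37 C, then loaded with FluxOR II thallium-sensitive dye for 1 h at room temperature in the dark, with a further 10 min at room temperature before stimulation.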

[13] = biological target: Cytochrome P450 3A4 (Homo sapiens) (UniProt P08684); experiment: Cytochrome P450 Family 3 Subfamily A Member 4 (CYP3A4) small molecule antagonists: luciferase reporter qHTS assay (AID 1671201); further: nearly all actives have a fitted effect of over 50% in size; further: potency means the concentration at half of the fitted maximal effect
Chain of Cytochrome P450 3A4 (Homo sapiens) (P08684 whole entry, looked up): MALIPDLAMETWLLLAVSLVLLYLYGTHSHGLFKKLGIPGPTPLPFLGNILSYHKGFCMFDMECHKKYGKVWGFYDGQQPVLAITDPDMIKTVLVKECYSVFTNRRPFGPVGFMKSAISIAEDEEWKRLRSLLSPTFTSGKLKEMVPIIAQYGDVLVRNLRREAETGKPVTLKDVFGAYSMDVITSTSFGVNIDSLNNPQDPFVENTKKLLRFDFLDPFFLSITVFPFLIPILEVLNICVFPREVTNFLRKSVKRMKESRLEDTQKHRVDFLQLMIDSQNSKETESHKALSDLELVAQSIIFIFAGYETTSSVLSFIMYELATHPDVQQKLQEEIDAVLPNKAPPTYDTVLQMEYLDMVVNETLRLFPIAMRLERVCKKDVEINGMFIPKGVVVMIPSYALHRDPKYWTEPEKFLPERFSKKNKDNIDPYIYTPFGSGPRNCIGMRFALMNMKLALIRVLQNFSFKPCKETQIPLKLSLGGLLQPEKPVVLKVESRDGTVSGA
Method in brief: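 P450-Glo CYP3A4 system with proluciferin substrate; compounds preincubated 10 min RT with enzyme-substrate mix, then NADPH regeneration added for 1 h RT. Detection reagent 20 min, luminescence read as relative luminescence units.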

[14] = biological target: Nuclear receptor subfamily 1 group I member 2 (Rattus norvegicus) (UniProt Q9R1A7); experiment: Rat pregnane X receptor (rPXR) activation by small molecules, qHTS assay (AID 1346983); conditions: rPXR luciferase reporter cells, One-Glo luminescence, 24 h; max activation: active compounds read high; further: nearly all actives have a fitted effect of over 20% in size
Chain of Nuclear receptor subfamily 1 group I member 2 (Rattus norvegicus) (Q9R1A7 whole entry, looked up): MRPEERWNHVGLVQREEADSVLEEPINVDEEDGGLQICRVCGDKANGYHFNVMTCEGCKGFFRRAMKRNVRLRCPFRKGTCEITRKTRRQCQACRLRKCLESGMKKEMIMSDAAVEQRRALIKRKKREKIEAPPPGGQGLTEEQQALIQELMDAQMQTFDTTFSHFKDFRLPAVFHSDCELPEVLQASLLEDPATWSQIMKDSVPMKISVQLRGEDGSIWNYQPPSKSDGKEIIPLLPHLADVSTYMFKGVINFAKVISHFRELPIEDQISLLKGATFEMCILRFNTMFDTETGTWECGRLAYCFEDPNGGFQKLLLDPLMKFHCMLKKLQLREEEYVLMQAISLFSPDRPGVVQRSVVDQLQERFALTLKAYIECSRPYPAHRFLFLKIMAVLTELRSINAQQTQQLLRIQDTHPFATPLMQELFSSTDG
Method in brief: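 Cell-based rPXR luciferase reporter assay, 2,000 cells per well, rested 5hr at 37 C before compound addition in DMSO, then 24 hr at 37 C. One-Glo reagent was added and luminescence read after 30 min at room temperature.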

[15] = biological target: Nuclear receptor subfamily 1 group I member 2 (Homo sapiens) (UniProt O75469); experiment: CYP3A4 induction through human pregnane X receptor (PXR) by small molecules, qHTS assay (AID 1346984); further: nearly all actives have a fitted effect of over 40% in size
Method in brief: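 Readings come from a luciferase reporter: DPX-2 cells, which are HepG2 cotransfected with PXR and a CYP3A4-promoter construct, were exposed to test compounds for 24 h at 37C before One-Glo detection.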

[16] = biological target: Nuclear receptor subfamily 1 group I member 2 (Homo sapiens) (UniProt O75469); experiment: Human pregnane X receptor (PXR) activation by small molecules, qHTS assay (AID 1346985); further: nearly all actives have a fitted effect of over 40% in size
Method in brief: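 DPX-2 cells (HepG2 co-transfected with a PXR response element and a CYP3A4-promoter luciferase construct) were seeded at 2,000 per well, rested 5 hr at 37C, then exposed to DMSO-dissolved compounds for 24 hr. Activation was read as luciferase luminescence.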

SMILES | outcome [1] | Potency [2] | Potency [3] | Potency [4] | Potency [5] | Potency [6] | Potency [7] | Potency [8] | Potency [9] | Potency [10] | Potency [11] | Potency [12] | Potency [13] | max activation [14] | Potency [15] | Potency [16]
CC(O)CN (configuration not stated) | inactive | inactive | inactive | inactive | inactive | inactive | inactive | inactive | inactive | inactive | inactive | inactive | inactive | – | – | –
C/C=C1\[C@H]2C=C(C)C[C@]1(N)c1ccc(=O)[nH]c1C2 | inactive | inactive | inactive | inactive | inactive | inactive | inactive | inactive | inactive | inactive | inactive | inactive | inactive | -1.47% | inactive | inactive
C[Si](C)(C)O[Si](C)(C)O[Si](C)(C)C | inactive | inactive | inactive | inactive | inactive | inactive | inactive | inactive | inactive | inactive | inactive | inactive | inactive | – | – | –
O=C(O)c1cccc(C(=O)O)c1C(=O)O | inactive | inactive | inactive | inactive | inactive | inactive | inactive | 40.3 µM (active) | 71.7 µM (active) | inactive | inactive | inactive | inactive | – | – | –
Cc1nc(C)c(C)nc1C | inactive | inactive | inactive | inactive | inactive | inactive | inactive | inactive | inactive | inactive | 35.6 µM (active) | inactive | inactive | – | – | –
CCCCCCCCOCCCN | inactive | 61.1 µM (active) | inactive | inactive | inactive | inactive | inactive | 6.33 µM (active) | 2 µM (active) | 28.3 µM (active) | 6.33 µM (active) | 43.6 µM (active) | – | – | – | –
CCCCCCOC(=O)c1ccccc1 | inactive | inactive | inactive | inactive | inactive | inactive | inactive | inactive | inactive | inactive | 20 µM (active) | inactive | inactive | – | – | –
COc1cc(CNC(=O)CCCC/C=C/C(C)C)ccc1O | inactive | inactive | inactive | inactive | inactive | inactive | 33.5 µM (active) | 38.9 µM (active) | 9.77 µM (active) | 9.77 µM (active) | 30.9 µM (active) | inactive | 12.3 µM (active) | – | – | –
CC(COc1ccccc1)NC(C)C(O)c1ccc(O)cc1 (configuration not stated) | inactive | inactive | inactive | inactive | inactive | inactive | 23.7 µM (active) | 0.55 µM (active) | 8.71 µM (active) | 15.5 µM (active) | 17.4 µM (active) | inactive | inactive | 3.54% | inactive | inactive
C=CCCC | inactive | inactive | inactive | inactive | inactive | inactive | inactive | inactive | inactive | inactive | inactive | inactive | inactive | – | – | –
O=C(C1CCCCC1)N1CC(=O)N2CCCc3ccccc3C2C1 (configuration not stated) | inactive | inactive | inactive | inactive | inactive | inactive | 7.5 µM (active) | inactive | 4.9 µM (active) | 13.8 µM (active) | inactive | inactive | – | – | – | –
O=C(OC1C[C@H]2CC[C@@H](C1)[N+]21CCCC1)C(O)(c1ccccc1)c1ccccc1 (some centres not stated) | inactive | inactive | inactive | inactive | inactive | inactive | inactive | 4.9 µM (active) | – | inactive | inactive | inactive | – | -1.51% | inactive | inactive
CCCCCCCCCCCCCCCCN | inactive | inactive | inactive | inactive | inactive | inactive | inactive | – | – | inactive | inactive | inactive | inactive | -4.68% | inactive | inactive
COc1ccc(/C=C/S(=O)(=O)NC(=O)c2ccc(C)cc2Cl)cc1 | inactive | inactive | inactive | inactive | inactive | inactive | 27.3 µM (active) | inactive | inactive | 17.8 µM (active) | inactive | inactive | inactive | – | – | –
C1CCN(CN2CCCCC2)CC1 | inactive | inactive | inactive | inactive | inactive | inactive | inactive | 7.1 µM (active) | inactive | inactive | inactive | inactive | inactive | – | – | –
Cc1ccc(S(=O)(=O)NC(=O)NC2CCCC2)cc1 | inactive | inactive | inactive | inactive | inactive | inactive | inactive | inactive | inactive | – | inactive | inactive | inactive | -4.06% | inactive | inactive
CC/C=C/CCO | inactive | inactive | inactive | inactive | inactive | inactive | inactive | inactive | inactive | inactive | 36.2 µM (active) | inactive | inactive | – | – | –
Clc1nc2ccccc2nc1Cl | inactive | inactive | inactive | inactive | inactive | inactive | 61.8 µM (active) | 64 µM (active) | inactive | inactive | 5.09 µM (active) | inactive | inactive | – | – | –
